AGP1-GFP MLPCN = alters AGP1-GFP fluorescence in TOR pathway yeast screen; GFP response vs DMSO, % at 10 µM; S. cerevisiae AGP1-GFP multiplex flow cytometry, 3 h; GFP as percent of DMSO wells; 0.02% of 320,000 active;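 active = GFP response relative to DMSO above a set limit, near screen average plus 3 SD, cut at about 150% in these data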;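 also: median GFP channel fluorescence of the gated AGP1 strain per well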
LAP4 TOR yeast = yeast TOR pathway LAP4-GFP modulation; S. cerevisiae LAP4-GFP multiplex, flow cytometry GFP, 3 h; median GFP as percent of DMSO wells; GFP response vs DMSO, % at 10 µM; 0.34% of 320,000 active;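 active = GFP response vs DMSO above a set limit, about the screen mean plus 3 SD, cut at about 150% in these data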
CIT2 TOR yeast = alters CIT2-GFP fluorescence in TOR pathway yeast screen; S. cerevisiae CIT2-GFP strain, flow cytometry, 3 h; 100 means same as DMSO wells; GFP response vs DMSO, % at 10 µM; AID 2029; 0.065% of 320,000 active;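 active = GFP response relative to DMSO above a set limit, near the screen mean plus 3 SD, cut at about 150% in these data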;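 also: ratio of well median GFP fluorescence to mean of DMSO wells on the plate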
MEP2 TOR yeast = alters MEP2-GFP fluorescence in TOR pathway yeast screen; 0.51% of 330,000 active; S. cerevisiae MEP2-GFP strain, flow cytometry GFP, 3 h; 100% = DMSO control level; AID 2016; GFP response vs DMSO, % at 10 µM;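 active = GFP response versus DMSO above a set limit, roughly screen mean plus 3 SD, cut at about 180% in these data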;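 also: median GFP fluorescence of the barcode-gated MEP2-GFP cells per well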
RPL19A TOR yeast = modulators of TOR pathway RPL19A-GFP in S. cerevisiae; S. cerevisiae RPL19A-GFP strain, flow cytometry, 3 h; hits give low values; 0.3% of 330,000 active; AID 2025; percent response vs DMSO, % at 10 µM;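 active = percent response vs DMSO below 50%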;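 also: median channel GFP fluorescence of the barcoded RPL19A-GFP strain; ratio of sample median GFP to plate DMSO average so 100% = DMSO; lower means less RPL19A-GFP as with rapamycin TOR inhibition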
LAP4-GFP pick2 = reconfirmed LAP4-GFP TOR pathway modulator in yeast. GFP response vs DMSO, % at 10 µM. AID 2621. shares compounds with LAP4 TOR yeast. S. cerevisiae LAP4-GFP strain, flow cytometry GFP, 3 h. 20% of 590 active;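 active = GFP signal as percent of the solvent control above about 150%, meaning raised reporter expression, limit read from the data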;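 also: ratio of well median GFP fluorescence to plate DMSO mean so 100% = DMSO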
MEP2-GFP pick2 = yeast MEP2-GFP modulation, second cherry pick. shares compounds with LAP4 TOR yeast. S. cerevisiae MEP2-GFP strain, flow cytometry GFP, 3 h. GFP response vs DMSO, % at 10 µM. 10% of 590 active;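 active = GFP signal above 150% of the solvent control wells, that is a rise of more than half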;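 also: median channel GFP fluorescence of all gated yeast cells per well; ratio of median GFP to plate DMSO average so 100% = DMSO level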
RPL19A-GFP pick2 = yeast RPL19A-GFP TOR reporter modulation, second cherry pick; GFP response vs DMSO, % at 10 µM; shares compounds with LAP4 TOR yeast; 3% of 590 active; S. cerevisiae RPL19A-GFP strain, flow cytometry GFP, 3 h; hits give low values; 100% means same as DMSO wells;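 active = under 65% GFP response relative to DMSO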;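 also: median GFP channel fluorescence per well over the all cells gate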
CIT2 GFP CP2 = yeast CIT2-GFP TOR reporter modulation, second cherry pick; shares compounds with LAP4 TOR yeast; S. cerevisiae CIT2-GFP strain, flow cytometry GFP, 3 h; DMSO control wells read 100%; GFP response vs DMSO, % at 10 µM; 8% of 590 active;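 active = GFP response vs DMSO above about 150%, limit read from the data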;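 also: median green fluorescence per well over all gated yeast cells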
AGP1 GFP CP2 = second confirmation of modulators of TOR reporter AGP1-GFP in yeast. S. cerevisiae AGP1-GFP strain, flow cytometry GFP, 3 h. shares compounds with LAP4 TOR yeast. 590 tested, under 10 active. percent response vs DMSO, % at 10 µM;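 active = over 150 percent of DMSO response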;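 also: median GFP channel fluorescence over all cells without mother daughter split; sample median GFP divided by mean DMSO control so 100% equals DMSO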
s288c autofluor = counter-screen for compound autofluorescence in yeast s288c cells; shares compounds with LAP4 TOR yeast; S. cerevisiae s288c, 520 nm autofluorescence, flow cytometry, 3 h; hits give high values; zero means same as solvent-only cells; fluorescence change (kMESF span) at 33 µM; 610 tested, under 10 active; AID 2757;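 active = fluorescence span over the dose series, or activity score, above about 33, limit read from the data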
Yeast autofl DR = yeast s288c autofluorescence artifact in dose response; 110 tested, under 10 active; fluorescence change (span) at 33 µM; S. cerevisiae s288c parental, compound autofluorescence, flow cytometry, 3 h; AID 488829; shares compounds with LAP4 TOR yeast;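 active = fluorescence change span, or the activity score built from it, above 25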
TORC1 bypass = wildtype yeast growth loss with TORC1 bypass cells unaffected | shares compounds with LAP4 TOR yeast | S. cerevisiae BY4741 spot growth rating, 48-72 h; hits give low values | growth rating (0-3) at 30 µM | 120 tested, under 10 active | AID 504456;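 active = growth rating at most 1 for wild type yeast while the TORC1 bypass strain still grows fully, rated 3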
* = called active by the depositor; ? = inconclusive; nt = no result shown. Rows were chosen to be rich in hits. Some 0.92% of all compounds tested hit in one or more screens of this group.

SMILES	AGP1-GFP MLPCN	LAP4 TOR yeast	CIT2 TOR yeast	MEP2 TOR yeast	RPL19A TOR yeast	s288c autofluor	others
CCOC(=O)N1CCN(C(=O)CSc2ccc(-c3ccc(OC)c(OC)c3)nn2)CC1	105	103	98	95	101	nt
CC(C)(C)c1ccc(-c2cnco2)cc1	?	92	87	?	64	nt	LAP4-GFP pick2=96;MEP2-GFP pick2=101;RPL19A-GFP pick2=97;CIT2 GFP CP2=100;AGP1 GFP CP2=100
Cc1nnc(NC(=O)c2oc3ccccc3c2C)s1	89	102	92	92	90	nt
COc1cccc2oc3ccc(C#Cc4ccccn4)cc3c(=O)c12	87	152*	72	92	99	nt	LAP4-GFP pick2=105;MEP2-GFP pick2=93;RPL19A-GFP pick2=94;CIT2 GFP CP2=104;AGP1 GFP CP2=100
O=C(NC(=S)NNC(=O)c1ccc(Cl)cc1Cl)c1cccnc1	96	110	100	184*	104	0.91
Cc1onc(-c2ccccc2)c1C(=O)NNC(=S)NC(=O)c1ccc(Cl)cc1Cl	104	100	106	105	105	nt
CC(C)(C)C1CCC(=NNC(=O)C(=O)NCc2ccco2)CC1 (stereo unspecified)	83	88	84	115	60	nt	LAP4-GFP pick2=96;MEP2-GFP pick2=98;RPL19A-GFP pick2=99;CIT2 GFP CP2=105;AGP1 GFP CP2=100
Cc1cccc(Oc2nc3ccccn3c(=O)c2/C=C(\C#N)C(=O)NC2CCS(=O)(=O)C2)c1C (stereo unspecified)	101	102	111	105	105	nt
Cc1cc(NC(=O)CCS(=O)(=O)c2nc(-c3ccccc3)cc(C(F)(F)F)n2)no1	113	111	99	104	100	nt
COc1ccccc1CN1C[C@@H]2C[C@@H](c3[nH]c4c(C)cccc4c3C)N3CCC[C@@]23C1=O	100	95	102	104	101	nt
CCCCCCSc1ccc(-c2nc3ccccn3c2NCCCC)cc1	92	161*	88	104	99	nt	LAP4-GFP pick2=125;MEP2-GFP pick2=108;RPL19A-GFP pick2=97;CIT2 GFP CP2=101;AGP1 GFP CP2=94
COCCCNC(=O)c1cc2c(=O)n3cccc(C)c3nc2n(C(C)C)c1=N	92	95	92	126	63	nt	LAP4-GFP pick2=100;MEP2-GFP pick2=102;RPL19A-GFP pick2=101;CIT2 GFP CP2=101;AGP1 GFP CP2=103
CC(=O)c1cc(C#N)c(N2CCOCC2)nc1C	112	102	104	102	99	nt
COc1ccc(OC)c(S(=O)(=O)N2CCC(C(=O)NC3CCCCCC3)CC2)c1	98	96	100	103	109	nt
CCOc1ccccc1C(=O)N(CCC(=O)OC)c1ccccn1	93	85	93	90	95	nt
CC(=O)c1ccc(N2CCN(C(=O)C3CCN(S(=O)(=O)c4ccc5c(c4)CC(C)N5C(C)=O)CC3)CC2)cc1 (stereo unspecified)	109	183*	90	94	86	nt	LAP4-GFP pick2=104;MEP2-GFP pick2=105;RPL19A-GFP pick2=100;CIT2 GFP CP2=107;AGP1 GFP CP2=99
CCOC(=O)C1CCCN(Cc2nc(CC3CC3)no2)C1 (stereo unspecified)	94	98	93	91	95	nt
O=C(O)c1ccc(-c2ccc(Cl)cc2Cl)o1	69	98	76	93	81	nt
O=C(/C=C/c1ccc(F)cc1)NC(=S)NNC(=O)c1cnccn1	75	261*	87	122	83	1.4
Cc1ccc(N=C2NC(=O)/C(=C/C=C/c3ccco3)S2)cc1	98	103	97	97	98	nt
O=C(NCCN1CCOCC1)c1c(O)nc2ccccn2c1=O	94	93	96	96	100	nt
CCCCC[C@H]1CN(CCCC)C(=O)[C@@H]1CC(=O)NCc1ccc(OC)cc1	74	106	66	89	91	nt
CCOC(=O)c1c(CSCc2ccccc2)oc2ccc(O)c(CN(C)C)c12	88	95	90	156	55	nt	LAP4-GFP pick2=98;MEP2-GFP pick2=100;RPL19A-GFP pick2=100;CIT2 GFP CP2=113;AGP1 GFP CP2=98
CCCCN1C[C@H](Cc2ccccc2)[C@@H](CC(=O)NCc2ccc(OC)cc2)C1=O	102	159*	101	141	88	nt	LAP4-GFP pick2=97;MEP2-GFP pick2=100;RPL19A-GFP pick2=102;CIT2 GFP CP2=106;AGP1 GFP CP2=105
Oc1c(C(Nc2cccc(C(F)(F)F)c2)c2ccncc2)ccc2cccnc12 (stereo unspecified)	88	170*	90	88	91	0.7
SMILES	AGP1-GFP MLPCN	LAP4 TOR yeast	CIT2 TOR yeast	MEP2 TOR yeast	RPL19A TOR yeast	s288c autofluor	others
COc1ccc(NC(=O)CN(C)C(=O)Cc2c(C)nc3ccccc3c2C)cc1	96	103	92	94	96	nt
Cc1ccc(Cn2c(SCCN3CCCCC3)nc3c2c(=O)n(C)c(=O)n3C)cc1	98	95	90	96	95	nt
O=c1[nH]c(-c2ccccn2)nc(C(F)(F)F)c1Br	97	242*	93	113	108	1.7
Cc1cc(C)cc(NC(=O)COC(=O)COc2cccc3c2OC(C)(C)C3)c1	115	114	102	105	101	nt
CC(=O)n1cc(C(C[N+](=O)[O-])SCCN)c2ccccc21 (stereo unspecified)	78	226*	76	87	93	1.5	LAP4-GFP pick2=183*;MEP2-GFP pick2=164*;RPL19A-GFP pick2=98;CIT2 GFP CP2=127;AGP1 GFP CP2=104
CC(Oc1cccc(Cl)c1)C(=O)Nc1nc(-c2ccccn2)cs1 (stereo unspecified)	111	171*	92	105	91	0.71
COCCCNC(=O)c1cc2c(-c3ccc(Cl)cc3)nn(C)c2s1	100	101	97	102	100	nt
CC(C)[C@@]1(c2ccccc2)ON(c2ccccc2C(F)(F)F)C1=O	100	110	105	94	99	-0.2	LAP4-GFP pick2=105;MEP2-GFP pick2=96;RPL19A-GFP pick2=102;CIT2 GFP CP2=104;AGP1 GFP CP2=97
COc1ccc(NC(=O)COc2ccc(C(=O)OCC(=O)N(C(C)C)C(C)C)cc2OC)cc1	95	89	80	101	99	nt
CNC(=O)N(O)C1N(/N=C/c2ccc(C)cc2)C(=S)SC1(C)C (stereo unspecified)	96	96	96	108	108	nt
Cc1cc(C)cc(NC(=O)c2c(C)nc3ccccn23)c1	95	97	101	100	94	nt

Bioassay records from PubChem BioAssay.
